This is a sample that favours compounds with a hit; in the whole collection about 10% have one here.
NIH3T3 tox – NIH 3T3 cell cytotoxicity | Potency, µM (highest dose often 96.7 µM), most hits filed as inhibitors | actives 4.3% (n = 94,000) | NIH 3T3 viability, CellTiter-Glo ATP luminescence, 48-72 h; also: nearly all actives have a fitted effect of over 55% in size
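First NIH 3T3 cells are plated at 400 cells/well; next compound is pinned in; then plates incubate 48 or 72 hr at 37 °C; finally CellTiter-Glo is added and luminescence read after 10 min.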
HEK293 tox – HEK 293 cell cytotoxicity; HEK 293 viability, ATP luminescence (CellTiter-Glo), 48-72 h; Potency, µM (highest dose often 115 µM), actives largely listed as inhibitors; actives 6.6% (n = 94,000); also: nearly all actives have a fitted effect of over 60% in size
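Viability of HEK 293 cells, plated at 250 cells/well, was judged by cellular ATP after compound treatment for 48 or 72 hr. Luminescence was imaged 10 min after CellTiter-Glo addition at room temperature.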
GPT2 inh – GPT2 alanine aminotransferase inhibition; AID 1671188; Recombinant GPT2, coupled pyruvate oxidase/HRP Amplex Red fluorescence; Q8TD30; actives 0.25% (n = 100,000); Potency, µM (top dose mostly 57.7 µM), hits mostly inhibitors; also: nearly all actives have a fitted effect of over 60% in size
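GPT2 10ng/uL, a-KG 250uM, L-Ala 2mM, HEPES pH7.5 + 0.0001% Tween; 30 min RT. Then Amplex mix (PO/HRP/ThPP), 30 min RT dark, fluorescence. AOA 50uM used as positive control.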
FLuc inh – blocks purified firefly luciferase enzyme activity. Potency, µM (doses to about 115 µM), usual class: inhibitors. purified P. pyralis luciferase, luminescence, biochemical. P08659. actives 2.5% (n = 76,000); also: nearly all actives have a fitted effect of over 65% in size
Target sequence (P08659 whole entry, looked up): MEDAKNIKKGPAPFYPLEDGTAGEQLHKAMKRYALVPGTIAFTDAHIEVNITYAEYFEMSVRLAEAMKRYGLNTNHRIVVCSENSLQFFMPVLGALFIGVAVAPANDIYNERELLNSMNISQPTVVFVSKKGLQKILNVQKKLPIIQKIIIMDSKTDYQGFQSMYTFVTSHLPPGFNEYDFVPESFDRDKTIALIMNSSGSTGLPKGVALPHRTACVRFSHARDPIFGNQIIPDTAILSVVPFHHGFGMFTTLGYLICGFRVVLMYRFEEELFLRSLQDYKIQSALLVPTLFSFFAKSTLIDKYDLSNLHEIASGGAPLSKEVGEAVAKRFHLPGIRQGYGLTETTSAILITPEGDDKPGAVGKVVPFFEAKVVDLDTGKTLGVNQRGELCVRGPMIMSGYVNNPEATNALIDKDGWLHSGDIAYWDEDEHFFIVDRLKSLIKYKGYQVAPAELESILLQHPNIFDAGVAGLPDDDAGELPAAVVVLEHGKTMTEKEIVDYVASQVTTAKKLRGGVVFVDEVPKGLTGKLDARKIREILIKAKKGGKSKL
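Purified P. pyralis luciferase (10nM final) in 50mM Tris acetate pH 7.5, 10mM Mg acetate, 0.01% Tween-20, 0.05% BSA with 10uM D-luciferin and 10uM ATP. Compounds titrated qHTS. Luminescence imaged on CCD.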
NPR1 antag – human Npr1 receptor antagonism. Potency, µM (doses to about 46.3 µM), usual class: inhibitors. actives 1.6% (n = 76,000). P16066. HEK293 hNpr1 GloSensor cGMP, ANP-stimulated luminescence; calls by dose curve; also: nearly all actives have a fitted effect of over 60% in size
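HEK293 cells stably expressing human Npr1 and cGMP GloSensor pGS-40F, loaded 2 h with 2% GloSensor reagent, given compound 30 min at room temperature. Luminescence read before and 20 min after 0.1 nM hNppA.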
Of the large screens only hits and unclear results are named; the others gave an inactive call. Unless noted, calls follow the shape of the dose curve; as a rule, active = well fitted curve in the direction sought with a large enough effect; inconclusive = small, poorly fitted or top-dose-only effect, or another doubt; inactive = no such curve, though single readings can be large; an effect the other way counts as inactive or inconclusive.

COC(=O)[C@@H]1Cc2ncn(Cc3ccc(Cl)cc3)c2CN1Cc1cccs1	NIH3T3 tox 89µM, HEK293 tox inconclusive, GPT2 inh inconclusive, NPR1 antag inconclusive
COc1ccccc1NC(=O)COc1cccc(-c2nnc3n2CCCC3)c1	none
COc1ccc(-c2ccc3ncc(Nc4ccc5c(c4)OCO5)n3n2)cn1	NIH3T3 tox inconclusive, HEK293 tox inconclusive, GPT2 inh inconclusive
O=C(NCc1ccc2c(c1)OCO2)c1nc(-c2ccc(Cl)cc2)c2cnccn12	FLuc inh 25µM
CNC(=O)CCn1ncc2cc(OCc3ccccc3-c3ccccc3OC)ccc21	NIH3T3 tox 89µM, HEK293 tox inconclusive, FLuc inh 40µM
CCc1[nH]c2c(CNC(=O)CC3C(=O)NCCN3C(C)C)cc(C)cc2c1C (centres undefined)	none
COc1cccc(Nc2ncc3c(n2)C(C)(C(=O)NC2CCOCC2)CC3)c1 (centres undefined)	NIH3T3 tox 40µM, HEK293 tox 89µM
Oc1ccccc1CN1CCNc2cnc(-c3ccccc3)cc2C1	NIH3T3 tox inconclusive, HEK293 tox 63µM, NPR1 antag inconclusive
COc1cccc(CNC(=O)Nc2nc(-c3ccncc3)cs2)c1	none (no result: NIH3T3 tox, HEK293 tox, FLuc inh, NPR1 antag)
O=C(Nc1ccccc1F)N1CC(Oc2ccc(-c3noc(-c4ccccc4)n3)cc2)C1	HEK293 tox inconclusive, FLuc inh inconclusive, NPR1 antag 10µM
CCCOC1CCCN(C(=O)c2ccc3nc(-c4ccc(F)cc4)cn3c2)C1 (centres undefined)	HEK293 tox 25.1µM
COc1ccc(NC(=O)c2cccc3c2CCN3C(=O)c2ccc(F)cc2)cc1	none
O=C(CNC(=O)c1cccc(-c2ccc(C(F)(F)F)cc2)c1)NCc1ccccc1F	NIH3T3 tox inconclusive, HEK293 tox 22µM (no result: FLuc inh, NPR1 antag)
CC1=C[C@@H](CN2CCC(O)CC2)[C@H](C(C)C)C[C@H]1Cc1nnc(-c2ccc(N(C)C)cc2)o1	NIH3T3 tox 40µM, HEK293 tox inconclusive
CSc1ccc(-c2cccc(CN3CCC(NC(=O)NC(C)C)CC3)c2)cc1	none (no result: GPT2 inh, FLuc inh, NPR1 antag)
COc1ccc(Nc2ccnc(N3CCCC(C(=O)NCc4cccc(OC)c4)C3)n2)cc1 (centres undefined)	NIH3T3 tox 35µM, HEK293 tox 25µM (no result: FLuc inh, NPR1 antag)
COc1ccc(-c2cc(N3CCC(NC(=O)c4cccc(Cl)c4)C3)n[nH]2)cc1 (centres undefined)	NIH3T3 tox inconclusive, HEK293 tox inconclusive
COc1ccc2c3c1CN(Cc1cccc(NC(C)=O)c1)CC3=CC(C)(C)CO2	NIH3T3 tox inconclusive (no result: GPT2 inh, FLuc inh, NPR1 antag)
Cc1noc(-c2ccc3c(c2)OCO3)c1C(=O)NCc1cc(F)cc(F)c1	NIH3T3 tox inconclusive, HEK293 tox 31.6µM
CC(=O)N1CCN(C(=O)c2ccc3nnc(Cc4ccc(Cl)cc4)n3c2)CC1	none (no result: FLuc inh, NPR1 antag)
O=C(c1ccccc1)N1CCCC(C(=O)N2CCCC(c3nc4ncccc4[nH]3)C2)C1 (centres undefined)	HEK293 tox inconclusive (no result: FLuc inh, NPR1 antag)
O=C(NC[C@H]1COCc2nc3cc(F)ccc3n21)C1CC1	NIH3T3 tox 79µM
O=C(Nc1ncc(-c2cccc(F)c2)c2c1OCC2)c1ccncc1	NIH3T3 tox inconclusive
Fc1ccc(CN2Cc3[nH]cnc3C[C@H]2c2nc(-c3ccc(F)c(Cl)c3)no2)cc1	NIH3T3 tox 89µM, HEK293 tox inconclusive, FLuc inh inconclusive
OCCC1CN(c2nc(-c3ccccc3)nc3c2CCC3)CCN1C1CCCC1 (centres undefined)	NIH3T3 tox inconclusive, HEK293 tox inconclusive
COc1cccc(N2CCN(C(=O)C3CCCN(c4cnc5nccnc5c4)C3)CC2)c1 (centres undefined)	NIH3T3 tox inconclusive, HEK293 tox 40µM, NPR1 antag inconclusive
O=C(NC[C@H]1COCc2nc3cc(F)ccc3n21)c1ccc(Cl)cc1	NIH3T3 tox inconclusive, HEK293 tox 71µM
CC[C@H]1CN(S(=O)(=O)c2c(C)noc2C)CC[C@H]1CC(=O)NCc1cccc2ccccc12	NIH3T3 tox inconclusive, HEK293 tox 22.4µM
CCc1ccc(S(=O)(=O)N2CCC(n3cnnc3C)CC2)cc1	none
c1ccc2ncc(CN3CCC[C@H]3c3nc(-c4ccc(OC5CCCCC5)nc4)no3)cc2c1	NIH3T3 tox inconclusive, HEK293 tox inconclusive, NPR1 antag inconclusive
COc1cc(NC(=O)Cn2ccn3nc(-c4ccccc4)c(CO)c3c2=O)cc(OC)c1OC	NIH3T3 tox inconclusive, HEK293 tox 32µM
COCC(=O)N1CCCC(N2C(=O)c3c(c(C)nn3-c3ccccc3)C2C(C)C)C1 (centres undefined)	HEK293 tox inconclusive (no result: GPT2 inh, FLuc inh, NPR1 antag)
COc1cccc(CN2CCCC3(CCN(Cc4ccccc4)C3)C2=O)c1OC (centres undefined)	NIH3T3 tox inconclusive, HEK293 tox inconclusive
COc1ccc(-c2ccc(C(=O)NC3CC3)cc2)nn1	NIH3T3 tox inconclusive, HEK293 tox 89.1µM (no result: GPT2 inh, FLuc inh, NPR1 antag)
FC(F)(F)c1ccc(-c2cnc([C@@H]3COCCN3Cc3ccccn3)[nH]2)cc1	NIH3T3 tox 39.8µM, HEK293 tox 56.2µM
CC(C)c1ccc(-n2cc(CN3CCN(C(=O)N(C)C)CC3)cn2)cc1	HEK293 tox inconclusive, FLuc inh 28.2µM
CCC(CC)C(=O)NC[C@@H]1C=C(C)[C@H](Cc2nc3ccc(F)cc3[nH]2)C[C@H]1C(C)C	NIH3T3 tox 100µM, HEK293 tox inconclusive
Cc1ccc(-c2cccc(CN3CCCC3C(=O)NCc3cccc(C(F)(F)F)c3)c2)cc1Cl (centres undefined)	NIH3T3 tox 39.8µM, HEK293 tox 39.8µM (no result: GPT2 inh, FLuc inh, NPR1 antag)
Cn1ccc(Nc2nccc3c(=O)cc(-c4cn[nH]c4)oc23)n1	NIH3T3 tox 79.4µM, HEK293 tox inconclusive
O=C(Cc1c[nH]c2ncc(-c3ccccc3)cc12)Nc1ccc(N2CCOCC2)cc1	NIH3T3 tox 25µM, HEK293 tox 63µM
CN1CCC2(C1)CN(CC1CC1)c1ccc(C(=O)NC3COC3)cc12 (centres undefined)	HEK293 tox inconclusive
Cc1cccc(NC(=O)N2CCC(CCNC(=O)C3(c4ccccc4)CC3)CC2)c1	HEK293 tox inconclusive (no result: FLuc inh, NPR1 antag)
CCOCCCNC(=O)N1CCc2c(c(-c3nncn3Cc3ccccc3)nn2C)C1	none
Cc1nnc2ccc(N3CCN(C(=O)c4ccccn4)CC3)nn12	none (no result: GPT2 inh, FLuc inh, NPR1 antag)
CCN1c2cc(C(=O)Nc3cccc(F)c3)ccc2C(=O)N2CCCCCC21 (centres undefined)	NIH3T3 tox inconclusive, HEK293 tox inconclusive
CC(C)c1noc([C@@H]2Cc3nc[nH]c3CN2C(=O)Nc2ccc(Cl)cc2)n1	NIH3T3 tox 89.1µM, HEK293 tox 100µM
COCc1ccc2c(c1)c(OC(C)(C)C(=O)NC1CCC(O)CC1)nn2Cc1ccccc1 (centres undefined)	NIH3T3 tox 40µM

Bioassay records from PubChem.
